Test results reported in ChEMBL document CHEMBL4513216, “Probing the Open Global Health Chemical Diversity Library for Multistage-Active Starting Points for Next-Generation Antimalarials” (ACS Infect Dis, 2020).
About 2,700 (4%) of roughly 68,000 compounds showed an effect of 50% or more. The sample as a whole holds a higher share of strong results than the screen did.

Each compound was assayed on Plasmodium berghei (assay: Screen against P. berghei liver stage (PbLuc), transformed with Luciferase, at 2uM). Conditions: tested at 2 uM.
Type: functional, HepG2

Structure (SMILES) | INHIBITION [%]
Cc1ccc(C)c(CC(=O)NC2CCCS(=O)(=O)C2)c1 (stereo not drawn) | 57.75
O=C1CC(c2ccccc2)C2(CCN(Cc3nccs3)CC2)N1 (stereo not drawn) | -4.2
O=C(CC(F)(F)F)NCC(O)c1ccc2ccccc2c1 (stereo not drawn) | 23.81
Cc1csc(CCCNC(C)CC(=O)Nc2cccc(C)c2C)n1 (stereo not drawn) | -77.68
CN(Cc1nccn1CC(F)(F)F)C(=O)c1cccc(N(C)C)c1 | 27.53
Cc1cc(O)ccc1-c1cc(-c2cnn(C)c2C2CC2)c(C#N)c(N)n1 | 7.06
CN(C)c1cc2c(nn1)CCN(C(=O)C1Cc3ccccc3S1)C2 (stereo not drawn) | 65.77
O=C(c1ccncc1)N1CCC(Oc2cccc(C(F)(F)F)c2)CC1 | 26.74
O=C(C1CCCc2[nH]ncc21)N1CCCC1 (stereo not drawn) | -10.01
CN(CCn1cccn1)S(=O)(=O)c1cccc(Cl)c1C#N | -26.2
CC(NC(=O)CCn1cccn1)c1ccc(-n2ccnn2)cc1 (stereo not drawn) | -33.92
CN(C)CCN1CCC2(CCN(C(=O)c3ccc(F)cc3)CC2)C1=O | -16.42
CO[C@@H]1CCC[C@@H](NC(=O)CCCn2cncn2)[C@H]1O | -32.51
CCc1nc(CN2CCCN(C(=O)c3ccco3)CC2)cs1 | 70.27
COCC(=O)N1CC2(CCN(c3ccccc3)C2)C1 | -31.82
Cc1ccc(NC(=O)[C@H]2C[C@H](C(=O)O)CN(CC3CC3)C2)cn1 | 38.15
COCCn1ccc(NC(=O)Nc2ccncc2)n1 | 1.94
Cc1ccccc1C1CCCN1Cc1nc2c(cnn2C)c(=O)[nH]1 (stereo not drawn) | -29.69
CCN(CC)C(=O)c1ccc(CNc2ncc(C#N)cc2Cl)cc1 | 27.52
Cc1ccc(S(=O)(=O)N2CC[C@@H]3C[C@H](NC(=O)c4ccncc4)[C@@H]32)cc1 | 20.51
Cc1nnc(CN(Cc2cccc(Cl)c2)C(C)C)o1 | 41.05
NCc1cn(CC2CCCN(C(=O)NCc3ccc(Cl)cc3)C2)nn1 (stereo not drawn) | 62.51
O=C1CCCN1Cc1nnc2n1CCN(Cc1ccccn1)CC2 | 51.26
CCN(CC)[C@@H]1CN(C(=O)c2ccc(C#N)cc2)[C@@H]2CCCO[C@H]12 | -58.31
O=C(NCCc1cccc(F)c1)NCC(O)c1cccc(F)c1 (stereo not drawn) | -47.97
CCC1(CC)Cc2ccccc2-c2nc(CN(C)C)nc(O)c21 | 29.02
CN(C)C(=O)CN1C[C@H]2CC[C@@H](C1)N(Cc1cccc(Cl)c1Cl)C2 | -14.32

Structure (SMILES) | INHIBITION [%]
CNCC[C@H]1CC(C)(C)Oc2ccc(C)cc21 | -7.01
O=C1CCC2(CCCN(CCc3ccccc3)C2)N1Cc1cccnc1 (stereo not drawn) | 42.18
O=C1COc2c(cccc2C(=O)N2CCCC2Cn2cccn2)N1 (stereo not drawn) | 24.56
Cc1n[nH]c(=O)c2c(NC(=O)CN3CCC(C)CC3)oc(C)c12 | 26.2
Cc1cn(Cc2ccc(F)c(F)c2)nc1N | 17.69
Cc1cnc(C(=O)N2C[C@@H]3CC[C@H]2CN(c2cnccn2)C3)cn1 | 53.98
Cc1cccc(C(=O)NCc2ccccc2)n1 | 5.09
CCc1cnc(CN(C)C2CCN(CCS(C)(=O)=O)C2)o1 (stereo not drawn) | -29.5
NCCc1cccc(CN2CCN(c3ccccc3)C(=O)C2)c1 | 22.72
Cc1nnc2n1CCN(C(=O)CN1C(=O)CSc3ccccc31)C2 | -14.79
Cc1ccc2oc([C@H]3CCN(Cc4ccccc4)C3)nc2c1 | 45.22
CCC(CC)n1nc(C)cc1NC(=O)C1CCCO1 (stereo not drawn) | 53.61
O=C(Cn1cccnc1=O)NCc1cccnc1OCC(F)(F)F | 3.95
Cc1cccc(CN2CCc3[nH]nc(C(=O)N(C)C)c3C2)n1 | -25.31
CC(C)CN1C[C@H](COCc2ccccc2)Oc2ncccc2C1=O | 37.74
CC(C#N)CNS(=O)(=O)c1ccc(F)c(Br)c1 (stereo not drawn) | -27.36
O=C(NCC1(O)CCC1)NC(c1cc(F)ccc1F)C1CC1 (stereo not drawn) | -5.74
COCCN1C(=O)c2ccc(C(=O)NCCc3c[nH]cn3)cc2C1=O | 34.59
CNC(=O)CN1C(=O)CN(C(=O)COC)CCC(OC)c2ccccc21 (stereo not drawn) | -8.2
O=C(c1ccoc1)N1CCn2cnc(COCC3CC3)c2C1 | 41.79
CN(Cc1cccc(OCCO)c1)Cc1cccc2ncccc12 | 37.5
CC(C)NS(=O)(=O)c1cc(C(=O)O)cc(-c2ccccc2CN(C)C)c1 | 58.24
CN1CCCN(C(=O)NCc2ccccc2Cn2cncn2)CC1 | 28.62
CCn1ncc(C(=O)NCCc2nc(-c3ccc(C)cc3)n[nH]2)c1C | -0.21
C[C@@H](O)[C@H](NC(=O)c1csc2nc(-c3ccccc3F)cn12)C(N)=O | 16.95
c1cncc(COCc2nnc3n2CCN(Cc2cccs2)C3)c1 | 29.95
